The target in assay [1] is N-terminal Xaa-Pro-Lys N-methyltransferase 1 (Homo sapiens) (UniProt Q9BV86). Put plainly: qHTS Assay for Inhibitors of N-terminal methyltransferase 1 (NTMT1): LOPAC validation of the NTMT1 SAHH-coupled ThioGlo3 Assay (AID 1347143).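 Also: SAH from peptide methylation measured as thiol fluorescence via SAHH coupling and ThioGlo3; nearly all actives have a fitted effect of over 70% in size.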 The note with it: recombinant NTMT1, SAHH-coupled ThioGlo3 fluorescence. An excerpt: Assay Submitter (PI): Rong Huang Ph.D, Purdue University, West Lafayette, IN 47907 The N-terminal methytransferase 1 is the first methyltransferase that methylates protein alpha-N-amines and plays an important role in regulating cell mitosis, chromatin interactions and DNA repair. It is observed to be over-expressed in various cancer patient tissues like malignant melanoma and colorectal cancer tissues. Knockdown of NTMT1 in cancer cells causes cell mitotic defects and enhances sensitivity to DNA damaging chemotherapeutics. […] These critical cellular processes in which NTMT1 is implicated, coupled with emerging links to cellular dysfunction, strengthen the inference that NTMT1 is a compelling novel anticancer target. […] To address this unmet need, a panel of assay is created and established to enable quantitative high-throughput screening (qHTS) for novel, potent, and selective small molecule NTMT1 inhibitors. […]
Materials: NTMT1 enzyme, substrate SPKRIA, control peptide RCC1-6 is provided by the Huang laboratory. […] Initial (background) fluorescence readout (EX: 340nm, EM: 450nm) was then detected using the PerkinElmer ViewLux microplate imager and a final fluorescence readout was taken after 30 min of room temperature incubation. The data was normalized to the background fluorescence.
(In general: qHTS replaces the single test concentration by a dilution series.)

The subject of assay [2] is Zika virus NS2B-NS3 protease (unlinked). Put plainly: Optimization of GU AMC qHTS for Zika virus inhibitors: Unlinked NS2B-NS3 protease assay (AID 1347151). Also: nearly all actives have a fitted effect of over 80% in size. The note with it: recombinant ZIKV NS2B-NS3 protease, fluorogenic AMC substrate; series mostly up to 114 µM. The gist of the method:
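Fluorescence gain (340/450 nm) over 15 min at room temperature, ~20% conversion, gave percent inhibition fitted to a 4-parameter Hill equation; enzyme was unlinked NS2B-NS3 (25 nM final), pH 8.0 Tris buffer.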

Records with an inconclusive call do not appear. Active and inactive are the calls of the source. Calls follow the shape of the dose curve; as a rule, active = well fitted inhibition curve with a large enough effect; inconclusive = small, poorly fitted or top-dose-only effect; inactive = no such curve, though single readings can be large or run the other way.
Potency is read from the fitted curve at half-maximal effect.

Sequence of N-terminal Xaa-Pro-Lys N-methyltransferase 1 (Homo sapiens) (Q9BV86 whole entry, looked up): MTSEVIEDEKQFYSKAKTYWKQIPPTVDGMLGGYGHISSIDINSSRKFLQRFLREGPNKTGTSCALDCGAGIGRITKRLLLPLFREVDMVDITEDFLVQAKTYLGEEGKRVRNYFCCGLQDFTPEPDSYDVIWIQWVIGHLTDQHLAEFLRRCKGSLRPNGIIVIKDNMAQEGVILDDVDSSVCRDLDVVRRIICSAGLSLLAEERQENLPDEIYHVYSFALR

As for `Oc1ccc(/C=C/c2cc(O)cc(O)c2)cc1`, the results for the Potency in assay [1] and in assay [2] were 50.1 µM (active) and 26.7 µM (active), respectively.

For the molecule `C[C@H]1O[C@@H](O[C@H]2[C@@H](O)C[C@H](O[C@H]3[C@@H](O)C[C@H](O[C@H]4CC[C@@]5(C)[C@H](CC[C@@H]6[C@@H]5C[C@@H](O)[C@]5(C)[C@@H](C7=CC(=O)OC7)CC[C@]65O)C4)O[C@@H]3C)O[C@@H]2C)C[C@H](O)[C@@H]1O`, the Potency entry in assay [2] is “inactive”.

These data come from PubChem BioAssay (NCATS).
